Reference: PubChem BioAssay (NCI)
The panel holds about 83,000 compounds, 20% with a hit somewhere; the sample as a whole holds those more often.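 The endpoint reported here, percent growth, reads 100 for growth as untreated, 0 for no net growth and -100 for all cells dead.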 Active and inactive are the calls of the source.

test system: T-47D breast; assay: NCI-60 one-dose screen, 48 h (100 = growth as untreated, 0 = no growth, -100 = all killed); conditions: 10 µM unless noted
Description: Growth inhibition of the T-47D human tumor cell line is measured as a screen for anti-cancer activity. Cells are grown in 96 well plates and exposed to the test compound for 48 hours. Compounds are tested at a single concentration, which is 10^-5 M for most compounds. The reported endpoint is percent growth (GI% or GIPRCNT), where numbers from 0 - 100% represent growth inhibition, and numbers from -100% - 0 represent cell death. For example, a value of 40 represents 60% growth inhibition. A value of 0 means no net growth occurred over the course of the experiment. A value of -40 indicates 40% of cells at the beginning of the experiment died by the end of the experiment. A value of -100 means all cells are dead at the end of the experiment.
NCI-60 Human Tumor Cell Lines Screen was performed using the standard one-dose NCI protocol, which is described in more detail at https://dtp.cancer.gov/discovery_development/nci-60/default.htm.
Compounds with GIPRCNT values below 10 were considered active. Activity score was based on GIPRCNT using the following formula: […]
Score is 0 for GIPRCNT values of 100 or above, 50 for GIPRCNT values of 0, and 100 for GIPRCNT values of -100.

Row | Structure (SMILES) | growth
1 | O=C(Nc1ccc(Br)cc1)c1cc(Br)cc(Br)c1O | -2.63% (active)
2 | COc1cc([C@@H]2c3cc4c(cc3[C@H](OC(C)=O)[C@H]3COC(=O)[C@H]23)OCO4)cc(OC)c1OC | 57.8% (inactive)
3 | COc1ccc(/C=C\c2cc(OC)c(OC)c(OC)c2)c(NS(=O)(=O)c2ccc(Cl)cc2)c1O | 84.7% (inactive)
4 | COc1ccc2c(c1)c(-c1nc(-c3c[nH]c4ncccc34)cs1)cn2CCN1CCOCC1 | -1.96% (active)
5 | COC(=O)[C@@H](C)C[C@H](Cc1ccccc1)NC(=O)c1nc([C@@H](C[C@H](C(C)C)N(C)C(=O)[C@@H](NC(=O)[C@H]2CCCCN2C)C(C)C)OC(C)=O)sc1C | 66.1% (inactive)
6 | COc1cc(C=Nc2cccc(Br)c2)ccc1N(CCCl)CCCl | 91.3% (inactive)
7 | O=P(Oc1ccc(Cl)cc1)(N1CC1)N1CC1 | 106% (inactive)
8 | O=C(O)C(Cl)(Cl)C(F)(F)F | 106% (inactive)
9 | COc1ccc(Nc2ccc([N+](=O)[O-])cc2[N+](=O)[O-])cc1CN(CCCl)CCCl | 22.6% (inactive)
10 | C/C(Cc1ccc(Cl)cc1)=C(\c1ccc(OCCN2CCOCC2)cc1)c1ccc(OC(=O)Cc2ccccc2)cc1 | 66% (inactive)
11 | COc1ccc(NC([Se])=NC23CC4CC(CC(C4)C2)C3)cc1 | -11.7% (active)
12 | CN1CC(=O)N(O)C1(C)c1cccnc1 (stereo not given) | 93.4% (inactive)
13 | CC(=O)Oc1ccccc1C(=O)NCCC[Se]C#N | 83.3% (inactive)
14 | N#CC1(c2ccccc2)CCN(Cc2ccccc2)CC1 | 100% (inactive)
15 | C/C(=C\c1ccn(-c2ccc(N)c(F)c2)n1)[C@@H]1C[C@@H]2O[C@]2(C)CCC[C@H](C)[C@H](O)[C@@H](C)C(=O)C(C)(C)[C@@H](O)CC(=O)O1 | 38.5% (inactive)
16 | CC(=O)O[C@H]1C(=O)[C@@]2(C)[C@H]([C@H](OC(=O)c3ccccc3)[C@]3(O)C[C@H](OC(=O)[C@H](OC(=O)OC[C@H]4COC(C)(C)O4)[C@@H](NC(=O)c4ccccc4)c4ccccc4)C(C)=C1C3(C)C)[C@]1(OC(C)=O)CO[C@@H]1C[C@@H]2O | 31.3% (inactive)
17 | O=P1(NCCCl)OCCCN1CCCl (stereo not given) | 105% (inactive)
18 | C[C@]12CC[C@H]3[C@@H](CC[C@]4(O)C[C@@H](O[C@@H]5O[C@H](CO)[C@@H](O[C@@H]6OC[C@@H](O)[C@H](O)[C@H]6O)[C@H](O)[C@H]5O)CC[C@]34C=O)[C@@]1(O)CC[C@@H]2C1=CC(=O)OC1 | 2.52% (active)
19 | COc1cc2c(cc1OCc1ccccc1)C(CC(C)C)=[N+](C)CC2 | 58.4% (inactive)
20 | COP(=O)(OC)C(O)c1ccc(Cl)cc1 (stereo not given) | 114% (inactive)

Row | Structure (SMILES) | growth
21 | CC(=O)Nc1nc2c(s1)CC[C@@]1(C)C2=CC[C@H]2[C@@H]3CC[C@H](O)[C@@]3(C)CC[C@@H]21 | 82% (inactive)
22 | COC(=O)CC[C@H](Cc1ccccc1)NC(=O)c1csc([C@@H](C[C@H](C(C)C)N(C)C(=O)[C@@H](NC(=O)[C@H]2CCCCN2C)C(C)C)OC(C)=O)n1 | 77.8% (inactive)
23 | CNC(=O)Oc1ccc2c(c1)OCO2 | 99.9% (inactive)
24 | CCn1nccc1NC(=O)C(=O)c1cn(Cc2ccc(F)cc2)c2cccc(OC)c12 | 80.5% (inactive)
25 | CCC1CN1CCCCN1CC1CC (stereo not given) | 92.1% (inactive)
26 | c1ccc(COc2ccc3[nH]cc(CCN(Cc4ccccc4)Cc4ccccc4)c3c2)cc1 | 62.9% (inactive)
27 | COC(=O)[C@@H](C)C[C@H](Cc1ccccc1)NC(=O)c1csc([C@@H](C[C@H](C(C)C)N(C)C(=O)[C@H](C)NC(=O)[C@H]2CCCCN2C)OC(C)=O)n1 | 41.9% (inactive)
28 | O=C1CC2(CC3(Cl)C(Cl)=C(Cl)C2(Cl)C3(Cl)Cl)C(=O)O1 (stereo not given) | 99.6% (inactive)
29 | ClCCN(CCCl)c1ccc(OCc2ccccc2)cc1 | 68.4% (inactive)
30 | C=CCCCN=C=S | 47.3% (inactive)
31 | CC1=C(CCCOC(=O)CN)C2=C(C)C3(CC3)[C@@](C)(O)C(=O)C2=C1 | 63.6% (inactive)
32 | CC1=C(CNO)C2=C(C)C3(CC3)[C@@](C)(O)C(=O)C2=C1 | -3.61% (active)
33 | COC(=O)[C@H](Cc1ccccc1)NC(=O)c1csc([C@@H](C[C@H](C(C)C)N(C)C(=O)[C@@H](NC(=O)[C@H]2CCCN2C)C2CC2)OC(C)=O)n1 | 54.5% (inactive)
34 | CC(=O)O[C@H](C[C@H](C(C)C)N(C)C(=O)[C@@H](NC(=O)[C@H]1CCCCN1C)C(C)C)c1nc(C(=O)N[C@@H](Cc2ccccc2)C[C@H](C)C(=O)O)c(CCOCc2ccccc2)s1 | 62.4% (inactive)
35 | CC(C)(C)C(=O)OCOP(=O)(NCc1ccccc1)C1CCCN(O)C1=O (stereo not given) | 23.3% (inactive)
36 | CCCC(C)C1(CC)C(=O)NC(=O)N(C)C1=O (stereo not given) | 87% (inactive)
37 | COc1ccc2c(c1)c(C1(O)CC(CSC#N)OC1=O)cn2C(=O)c1ccc(Cl)cc1 (stereo not given) | 100% (inactive)
38 | COC(=O)[C@@H](NC(=O)c1cn(CCC2CCCCC2)c2ccccc12)C(C)(C)C | 61.9% (inactive)
39 | CC(C)=CC1C(C(=O)OCc2cccc(Oc3ccccc3)c2)C1(C)C (stereo not given) | 81.5% (inactive)
40 | O=C(CCCCCCC(=O)Nc1ccc(N(CCCl)CCCl)cc1)NO | -8.98% (active)
